Screen size: about 350,000 compounds; about 990 (0.28%) were called active. A call without a number means that no potency is given here. Inconclusive results (about 2%) are left out. Only a selection was taken, and actives are over-represented in it overall. A number with no mark means an inactive call. The call rests on the fitted dose curve; in most records, active means well fitted inhibition curve with a large enough effect; inconclusive means small, poorly fitted or top-dose-only effect; inactive means no such curve, though single readings can be large or run the other way.
Potency means the concentration at half of the fitted maximal effect.

Sequence of Tyrosyl-DNA phosphodiesterase 1 (Homo sapiens) (Q9NUW8 whole entry, looked up): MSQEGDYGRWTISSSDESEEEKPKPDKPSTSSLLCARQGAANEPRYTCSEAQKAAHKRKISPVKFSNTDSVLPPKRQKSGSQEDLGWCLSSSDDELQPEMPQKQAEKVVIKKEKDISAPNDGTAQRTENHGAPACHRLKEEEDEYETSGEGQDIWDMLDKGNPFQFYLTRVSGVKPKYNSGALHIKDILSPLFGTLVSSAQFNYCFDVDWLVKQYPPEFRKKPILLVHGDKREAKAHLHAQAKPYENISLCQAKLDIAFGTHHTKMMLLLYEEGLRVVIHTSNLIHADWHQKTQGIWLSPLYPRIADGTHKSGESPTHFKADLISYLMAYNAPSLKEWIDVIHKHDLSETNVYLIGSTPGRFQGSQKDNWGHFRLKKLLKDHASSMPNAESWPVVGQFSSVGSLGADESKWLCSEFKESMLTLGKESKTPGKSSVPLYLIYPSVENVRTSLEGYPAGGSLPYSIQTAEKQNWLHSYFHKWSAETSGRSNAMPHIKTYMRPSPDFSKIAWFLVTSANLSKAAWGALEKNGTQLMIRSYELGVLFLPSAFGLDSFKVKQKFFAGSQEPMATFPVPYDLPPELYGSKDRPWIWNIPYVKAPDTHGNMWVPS

The target in this test is Tyrosyl-DNA phosphodiesterase 1 (Homo sapiens) (UniProt Q9NUW8). The experiment in a line: qHTS Assay for Inhibitors of Tyrosyl-DNA Phosphodiesterase (TDP1). Further: nearly all actives have a fitted effect of over 40% in size. The settings on record: recombinant TDP1, AlphaScreen DNA substrate cleavage; series mostly up to 130 µM. Put shortly:
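Steps: enzyme plus compound, 15 min RT; add biotin/phosphotyrosine-FITC oligonucleotide (15 nM final), react 5 min; add donor/acceptor beads (10 ug/ml final), 10 min; read AlphaScreen. Tdp1 at 1 nM final.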
For orientation: Quantitative high-throughput screening tests each substance at several concentrations.
Consider `Cc1cc(=O)oc2cc(OC(C)C(=O)NCCc3ccc(S(N)(=O)=O)cc3)ccc12` (stereo not given), for which the Potency result was “inactive”.

Turning to `COc1ccc(CCn2c3c(c(=O)[nH]c2=S)CN(C(C)C)CN3)cc1OC`, the Potency entry is “inactive”.

Take `COc1ccc(/C=C2\SC(=S)N(CCC(=O)Nc3ccccn3)C2=O)cc1OC`: the activity change, negative = inhibition was 5.5% [at 0.0935 µM].

As for `CCOC(=O)Cn1c(=O)n(-c2ccccc2OC)c2nc(-c3cccc(F)c3)nc(C(N)=O)c21`, the Potency result is “inactive”.

In the case of `O=Cc1ccc(OCc2cn3ccccc3n2)cc1`, the Potency result is “inactive”.

For the compound `Oc1ccc(/C=C/c2c(F)cccc2F)c2cccnc12`, the Potency result was “inactive”.

On to `Cc1ccc(C)c(N2C(=O)N(Cc3c(F)cccc3Cl)c3ccccc3S2(=O)=O)c1`, for which the Potency entry was “inactive”.

In the case of `O=C1CCCC2=C1[C@@]1(CCC(c3ccccc3)C1)N=C(Nc1nc3ccccc3o1)N2` (stereo not given in full), the Potency result is “inactive”.

Take `CCCCNc1ccc(-c2nc(-c3ccncc3)no2)cc1[N+](=O)[O-]`: the Potency result is “inactive”.

As for `COc1ccc(C(=O)NCc2cn3ccccc3n2)cc1`, the Potency entry is “inactive”.

As for `O=C(NCc1ccccn1)c1ccc2nc(-c3ccco3)c(-c3ccco3)nc2c1`, the Potency is 8.91 µM (active).

As to `Cc1ccc(-c2nnc3ccc(SCC(N)=O)nn23)cc1`, the Potency entry was “inactive”.

As to `Cc1cccc(NC(=O)CN2C(=O)c3ccccc3C2=O)c1C`, the Potency result is “inactive”.

Take `CCc1nc(-c2cc(S(=O)(=O)N3CCN(c4ccc(OC)cc4)CC3)ccc2OC)no1`: the Potency entry is “inactive”.

Regarding `CCN(CC)c1nc(C#N)nc(OC)n1`, the Potency entry is “inactive”.

As to `O=C(COC(=O)C12CC3CC(CC(C3)C1)C2)NCc1ccco1`, the Potency entry is “inactive”.

In the case of `O=C(CCNC(=O)c1ccccc1Cl)NN=Cc1ccco1`, the Potency result is “inactive”.

Consider `Cc1nn(C)cc1N1C(=O)c2cccc3c(N)ccc(c23)C1=O`, for which the Potency entry was “inactive”.

Regarding `COc1ccc(CCc2nc(-c3cccs3)no2)cc1`, the Potency was 89.1 µM (active).

For the compound `O=C(COC(=O)CCC(=O)c1cccs1)NCc1ccco1`, the Potency is 22.4 µM (active).

Regarding `N#CN1CCC(NS(=O)(=O)c2cccc(F)c2)C1` (stereo not given), the Potency result was “inactive”.

For the compound `COc1ccc(-c2nn(-c3ccccc3)cc2/C=C2/SC(=S)N(CCCC(=O)O)C2=O)c(C)c1`, the Potency was 39.8 µM (active).

In the case of `COc1ccc(C(=O)Nc2ccc(-n3nncc3-c3ccccc3)cc2)cc1OC`, the Potency entry was “inactive”.

For the compound `Cc1ccccc1NC(=O)CN1C(=O)N/C(=C\c2cccn2-c2cccc(C(=O)O)c2)C1=O`, the Potency is 1.41 µM (active).

With `O=C1CC(c2ccccc2)CC2=C1C(c1ccco1)n1nc(C(F)(F)F)nc1N2` (stereo not given), the Potency result is “inactive”.
